Screening results deposited in PubChem BioAssay by several laboratories.
ANO1 activ – activators or potentiators of mouse TMEM16A chloride channel. Q8BHY3. HEK293 TMEM16A/YFP-H148Q/I152L, iodide quench fluorescence; hits give low values. B-score at 10 µM. hit rate 0.3% among 340,000;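 active = fluorescence-ratio B-score plate-corrected deviation score at least 3 library SD below zero, with starting fluorescence score within 5 deviations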;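 also: channel opened by trigger with iodide after compound preincubation; score built on the fluorescence ratio of max minus min over baseline; more negative score means more quench and so TMEM16A activation or potentiation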
MEKK2 mut-MEK5 – signal of MEK5 binding to mutant human MEKK2 PB1 domain; bead flow cytometry, Alexa488-MEK5 binding to MEKK2 mutant; percent response, % at 10 µM; hit rate 0.35% among 290,000; in the data active = percent response above about 24%, passing the limit was not always enough
MEKK3 PB1 HTS – raises or lowers MEK5 binding to the human MEKK3 PB1 domain | Q99759 | bead-based flow cytometry, Alexa488-MEK5 binding to MEKK3; actives lie on both sides; 0 = blocked by unlabeled MEK5, 100 = vehicle | binding response (% of control), % at 10 µM | hit rate 1.4% among 290,000 | AID 1529;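 active = binding response more than 3 SD above or below the average of its plate-row segment, actives on both sides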;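 also: Alexa488 bead fluorescence after subtracting the streptavidin-only scavenger bead signal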
Target sequence (Q99759 whole entry, looked up, the tested form may be a part): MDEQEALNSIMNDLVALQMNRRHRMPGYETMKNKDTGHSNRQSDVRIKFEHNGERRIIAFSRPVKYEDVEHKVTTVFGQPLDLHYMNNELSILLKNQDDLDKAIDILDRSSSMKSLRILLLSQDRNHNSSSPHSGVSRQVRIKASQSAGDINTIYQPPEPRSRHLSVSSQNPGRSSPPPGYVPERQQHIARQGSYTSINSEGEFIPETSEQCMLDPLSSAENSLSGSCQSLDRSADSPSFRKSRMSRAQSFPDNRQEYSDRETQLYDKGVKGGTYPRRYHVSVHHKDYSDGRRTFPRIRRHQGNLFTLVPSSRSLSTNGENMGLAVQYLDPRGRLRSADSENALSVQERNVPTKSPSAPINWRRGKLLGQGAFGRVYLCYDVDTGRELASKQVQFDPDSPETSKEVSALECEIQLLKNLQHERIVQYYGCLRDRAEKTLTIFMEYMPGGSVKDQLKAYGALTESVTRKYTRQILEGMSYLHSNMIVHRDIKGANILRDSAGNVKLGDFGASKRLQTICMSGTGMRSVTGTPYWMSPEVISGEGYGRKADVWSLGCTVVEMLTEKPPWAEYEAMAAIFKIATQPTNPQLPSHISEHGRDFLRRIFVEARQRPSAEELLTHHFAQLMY
MEKK2 WT-MEK5 – raises or lowers MEK5 binding to wildtype human MEKK2 PB1 domain | Q9Y2U5 | hit rate 1.1% among 290,000 | binding response (% of control), % at 10 µM | bead flow cytometry, Alexa488-MEK5 binding to MEKK2 WT; actives lie on both sides; in the data active = binding response below about 67% or above about 130%
NTR1 ag – NTR1 (human) agonism | P30989 | NTR1-U2OS beta-arrestin-GFP spot imaging, agonist mode | activation, % at 20 µM | hit rate 0.17% among 330,000 | AID 493036;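 active = activation at or above 40% of the spot to cytoplasm intensity ratio, with at least 20 cells analyzed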;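 also: 0% = DMSO without peptide and 100% = 100 nM NTR1 peptide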
TMEM16A inh – inhibitors of mouse TMEM16A calcium-activated chloride channel; HEK293 TMEM16A/YFP iodide influx fluorescence, ionomycin; normalized B-score (activity score, 25-100; higher = stronger inhibition) at 10 µM; hit rate 1.2% among 310,000; AID 588511;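 active = ratio plate-corrected score three or more library SD toward inhibition, starting fluorescence score within five deviations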;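 also: score derived from kinetic fluorescence span divided by baseline fluorescence per well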
MEKK2wt confirm – raises or lowers MEK5 binding to wildtype human MEKK2, retest; shares compounds with MEKK3 PB1 HTS; bead flow cytometry, Alexa488-MEK5 binding to MEKK2 WT; actives lie on both sides; binding response (% of control), % at 10 µM; hit rate 2.4% among 5,900; AID 1892; in the data active = binding response below about 16% or above about 210%; inactive = in between
MEKK2mut-MEK5 – signal of MEK5 binding to mutant human MEKK2, retest; percent response, % at 10 µM; bead flow cytometry, Alexa488-MEK5 binding to MEKK2 mutant; shares compounds with MEKK3 PB1 HTS; hit rate 2% among 5,900; in the data active = percent response mostly above about 71%, no sharp cut-off; inactive = mostly below about 38%;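 also: higher means compound restores mutant binding toward wildtype level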
MEKK3-MEK5 inh – MEKK3-MEK5 PB1 inhibition, single concentration confirmation. shares compounds with MEKK3 PB1 HTS. bead flow cytometry, Alexa488-MEK5 binding to MEKK3; hits give low values. binding response (% of control), % at 10 µM. hit rate 1.8% among 5,900;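 active = binding response below 72% of control, or above a set upper limit, though filed actives all read lower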;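 also: 100% = DMSO only wells and 0% = binding blocked by excess unlabeled MEK5; lower values mean stronger disruption of MEK5 binding to MEKK3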
An asterisk follows results filed as active; i = inactive; x = no result shown; [ ] = dose if it differs, or a comment. In the library only some 3.4% were active in any assay of this set; here they are far more common.

SMILES	ANO1 activ	MEKK2 mut-MEK5	MEKK3 PB1 HTS	MEKK2 WT-MEK5	NTR1 ag	TMEM16A inh	MEKK2wt confirm	MEKK2mut-MEK5	MEKK3-MEK5 inh
Cc1ccc(NC(=S)N2CCN(c3ccccn3)CC2)cc1C	i	2	106	102	-1	i	x	x	x
Cc1nc(C)n(CCNS(=O)(=O)c2ccc(C)c(C)c2)n1	i	4	103	103	0	i	x	x	x
CC(c1ccccc1)N1C(=O)NC(NC(=O)c2cccnc2)(C(F)(F)F)C1=O (stereo unspecified)	i	-3	0.0*[inhibitor]	0.0*[inhibitor]	-2	i	97	-8	96
COc1ccccc1NCC(O)COc1ccc(C(C)(C)C)cc1 (stereo unspecified)	i	3	108	107	15	i	x	x	x
O=C(Nc1ccc(Cc2ccc(NC(=O)C3CC3)c(O)c2)cc1O)C1CC1	i	6	127*	119	0	i	113	7	103
CC(C)(CC(=O)O)CC(=O)N1CCN(c2cc(C(F)(F)F)nc3ccccc23)CC1	i	-2	99	97	-1	i	x	x	x
COc1cc(NC(=O)COC(=O)/C=C/c2ccccc2Cl)cc(OC)c1	i	0	100	122	2	i	x	x	x
O=[N+]([O-])c1ccccc1N/N=C/c1c[nH]c2ccccc12	i	4	110	111	8	i	x	x	x
CCOC(=O)c1ccc(NC(=O)CN2C(=O)CNC2=O)cc1	i	4	109	107	1	i	x	x	x
CC(C)CCNC(=O)COc1ccc2c(c1)C(=O)CC(C)(C)O2	i	-3	99	98	0	i	x	x	x
COc1cccc(/C(C)=N/NC(=O)c2cc(-c3cccnc3)nc3ccccc23)c1	i	-1	129*	104	-1	i	102	1	104
CC1=C/C(=N\NC(=S)NCc2ccccc2)CC1	i	-3	98	100	0	i	x	x	x
COc1ccc(-c2csc(NC(=O)c3ccccc3F)n2)cc1	i	3	111	111	2	i	x	x	x
COc1cc(-c2nc(C(=O)NC3CCN(Cc4ccccc4)CC3)cc3c2[nH]c2ccccc23)cc(OC)c1OC	i	21	105	147*	-1	i	170	47	107
O=C(CCCCCCN1C(=O)c2ccccc2C1=O)N1CCC(c2ccccc2)C1 (stereo unspecified)	i	-1	100	107	-1	i	x	x	x
Cc1cc(C)nc(NC(=NCCc2c[nH]c3ccccc23)NC(=O)Nc2ccc(Cl)cc2)n1	i	1	59*[inhibitor]	111	5	i	106	-2	103
Cc1ccc(NS(=O)(=O)N(C)C)cc1	i	-4	71*[inhibitor]	81	2	i	99	-4	102
Cc1cc(C)c2sc(N(CCCN(C)C)C(=O)COc3ccc(Cl)cc3)nc2c1	i	55*	113	246*	17	i	192	50	104
CCCCOc1ccc(CC(=O)NCC(=O)O)cc1	i	-2	57*[inhibitor]	92	4	i	99	3	105
Cc1ccc(-c2cc(C(F)(F)F)c(C#N)c(=O)[nH]2)cc1	i	2	108	101	0	i	x	x	x
O=C1c2ccccc2S(=O)(=O)N1CC(O)Cn1ccc2ccccc21 (stereo unspecified)	i	81*	97	31*	3	i	87	-3	100
